Test results from PubChem BioAssay (Tox21).
Unmarked numbers belong to inactive results. The source made the active and inactive calls. Calls come from the whole dose curve; as a rule, active = well fitted curve in the direction sought with a large enough effect in the repeat runs; inconclusive = weak or mixed curves; inactive = flat fitted curve, though single readings scatter.

test: qHTS assay to test for compound auto fluorescence at 535 nm (green) in HepG2 cell free culture (AID 720686); details: Cell-free medium, green autofluorescence 485/535 nm; series mostly up to 91.3 µM; fluorescence, % of fluorescein control: at the top concentration
Description: U.S. Tox21 Program National Center for Advancing Translational Sciences [NCATS] NIH Chemical Genomics Center [NCGC] U.S. Environmental Protection Agency [EPA] National Institutes of Environmental Health Sciences [NIEHS] National Toxicology Program [NTP] U.S. Food and Drug Administration [FDA] Tox21 Assay Overview: Compound auto fluorescence often interferes with screening of the compound library against various biological targets and signaling pathways. Some of these compounds may have fluorophoric properties. Such properties may interfere with the assay outputs resulting in false positives and/or negatives. To decrease such complications and ensure the compound activities are relevant in terms of biological response, the Tox21 10K compound library was screened for auto fluorescence. From the fluorophores used as reporter signals in our screening assays, the auto fluorescence equivalencies of compounds against three fluorophores have been evaluated: Triamterene, Fluorescein and Rose Bengal sodium for blue, green and red fluorescence, respectively. The fluorescence intensities were measured using Excitation/Emission wavelengths at 405/460nm, 485/535nm and 540/590nm for blue, green and red labels, respectively. This assay includes the green fluorescence data.
Tox21 Assay Protocol Summary: 5 uL of culture medium (MEM containing 10% FBS) per well was dispensed into black wall/clear bottom 1536-well plates using a Multidrop Combi Dispenser (ThermoFisher Scientific, Waltham, MA). After 23 nL compound or DMSO vehicle was transferred into assay plate by a pintool work station (Kalypsys, San Diego, CA), fluorescence intensities in the assay plates were measured by an Envision (PerkinElmer, Shelton, CT) plate reader using three labels for measuring blue, green and red fluorescence at […] 460, 535 and 590nm respectively.
% is set by controls: 0 for no effect and ±100 for the full control effect.

Compared with C=CCCCCCC, CCCCCCCCC(CO)CCCCCC (stereo not given) is higher in “fluorescence, % of fluorescein control” value: -0.0396% for the first, 0.0157% for the second.

First: COc1cc(C(C)(C)C)c(O)c(C(C)(C)C)c1
Second: CC(C)(C)C1CCCCC1O (stereo not given)
The “fluorescence, % of fluorescein control” value of the first is higher: 0.0329% for the first, -0.104% for the second.

Compared with O=C(O)C(c1ccc(Cl)cc1)c1ccc(Cl)cc1, CCC(C)N(C)C(=O)c1cc2ccccc2c(-c2ccccc2Cl)n1 (stereo not given) is higher in “fluorescence, % of fluorescein control” value: -0.0206% for the first, 0.0662% for the second.

First: Cn1c(N)nc2nc[nH]c2c1=O
Second: Cn1sccc1=O
The “fluorescence, % of fluorescein control” value of the first is higher: 0.0361% for the first, 0.0221% for the second.

First: Cc1ccc(C)o1
Second: CC(C)NCC(O)COc1ccc(CC(N)=O)cc1 (stereo not given)
The “fluorescence, % of fluorescein control” value of the first is higher: 0.0294% for the first, -0.0959% for the second.

Going from O=C(O)c1cccc(N(Cc2cccnc2)c2ccc(OC(F)F)c(OC(F)F)c2)c1 to O=C1c2cccc(O)c2C(=O)c2c(O)cc(CO)cc21, the “fluorescence, % of fluorescein control” value falls from 0.0455% to -0.0383%.

Compared with C=C(C)C(=O)OCCN(C)C, CCOC(=O)CC(C)C is higher in “fluorescence, % of fluorescein control” value: -0.0204% for the first, 0.009% for the second.

Going from CC1=CCC(C(C)C)C=C1 (stereo not given) to CC(C)CCCC(C)CCO (stereo not given), the “fluorescence, % of fluorescein control” value rises from -0.174% to -0.0198%.

First: NCCCOCCOCCOCCCN
Second: CC(C)CCCCCCOC(=O)c1ccc(C(=O)OCCCCCCC(C)C)c(C(=O)OCCCCCCC(C)C)c1
The “fluorescence, % of fluorescein control” value of the first is higher: 0.0645% for the first, -0.0183% for the second.

Going from CCCCC(CC)(CO)CO to Oc1ccc(O)c2c(O)cccc12, the “fluorescence, % of fluorescein control” value falls from -0.0597% to -0.252%.

For O=C=NC1CCC(CC2CCC(N=C=O)CC2)CC1 (stereo not given), the “fluorescence, % of fluorescein control” value was 0.0103%.

First: Nc1nc(N)c(-c2ccccc2)s1
Second: Nc1ccc(C(=O)Nc2ccccc2N)cc1
The “fluorescence, % of fluorescein control” value of the first is lower: -0.0206% [at 46 µM] for the first, 0.0893% [at 46 µM] for the second.

Compared with O=C(CCN1CCN2CCCC2C1)N1c2ccccc2Sc2ccc(Cl)cc21 (stereo not given), CN1CCC(=C2c3ccccc3C=Cc3ccccc32)CC1 is lower in “fluorescence, % of fluorescein control” value: 0.0113% [at 46 µM] for the first, -0.0963% [at 46 µM] for the second.

First: CC1CCc2cc(F)cc3c(=O)c(C(=O)O)cn1c23 (stereo not given)
Second: CCOc1cc(OCC)c(C(=O)CCC(=O)O)cc1OCC
The “fluorescence, % of fluorescein control” value of the first is lower: -0.0517% [at 46 µM] for the first, 0.0323% [at 46 µM] for the second.

First: c1ccc(OCc2ccc(CCCN3CCOCC3)cc2)cc1
Second: CC(Cc1cccc(C(F)(F)F)c1)NCCOC(=O)c1ccccc1 (stereo not given)
The “fluorescence, % of fluorescein control” value of the first is higher: 0.002% [at 46 µM] for the first, -0.0182% [at 46 µM] for the second.

Compared with O=C1[C@H](CC[C@H](O)c2ccc(F)cc2)[C@@H](c2ccc(O)cc2)N1c1ccc(F)cc1, CN(C)CC[C@@H](c1ccc(Br)cc1)c1ccccn1 is higher in “fluorescence, % of fluorescein control” value: -0.0249% [at 46 µM] for the first, -0.0099% [at 46 µM] for the second.

First: CC(C)NCC(O)c1cc(O)cc(O)c1 (stereo not given)
Second: CCN(CC)CCNC(C(=O)OCCC(C)C)c1ccccc1 (stereo not given)
The “fluorescence, % of fluorescein control” value of the first is lower: -0.0315% [at 46 µM] for the first, 0.0606% [at 46 µM] for the second.

For CC[C@H](C)[C@H](N)C(=O)O, the “fluorescence, % of fluorescein control” value was -0.043% [at 46 µM].

With CC(=O)Nc1ccc(/C=N/NC(N)=S)cc1 the outcome was “inactive”.
With CC(C(=O)O)c1ccc(-c2ccccc2)c(F)c1 (stereo not given) the outcome was “inactive”.
In the case of CCCCCCCCCCCCCCCC(=O)OC/C=C(C)/C=C/C=C(C)/C=C/C1=C(C)CCCC1(C)C, the outcome is reported as “inactive”.

First: CCN(CC)CCc1nc(-c2ccccc2)no1
Second: CCCCc1cc2ccccc2c(OCCN(C)C)n1
The fluorescence, % of fluorescein control of the first is lower: -0.0688% [at 18.6 µM] for the first, 0.0394% [at 18.6 µM] for the second.

Molecule CN1CCC(OC(c2ccccc2)c2ccccc2)CC1 has a fluorescence, % of fluorescein control of -0.14% [at 18.6 µM].
